Test results from PubChem BioAssay (NCI).
About 79,000 compounds went through this panel and 15% of them were active in at least one assay; those are over-represented in the sample as a whole. Activity calls are given as the source filed them. Cut-off read from the data, not from the text of the source: active = growth inhibition above about 70%; inactive = the rest.

Experiments:
[1] = NCI Yeast Anticancer Drug Screen. Data for the wt1 strain (AID 149);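 note: 0% = growth of vehicle-treated wt1 cultures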; settings: S. cerevisiae wt1 strain (SPY 50644) growth inhibition, active compounds read high
In short: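 wt1 yeast, compound-treated; % growth inhibition vs vehicle control.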

[2] = NCI Yeast Anticancer Drug Screen. Data for the rad50EPP+ strain (AID 151);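 note: 0% = growth of vehicle-treated control cultures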; settings: S. cerevisiae rad50 mutant strain, active compounds read high
In short: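 Strain rad50EPP+; compound exposure; % growth inhibition vs vehicle.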

[3] = NCI Yeast Anticancer Drug Screen. Data for the mgt1 strain (AID 153); settings: S. cerevisiae mgt1 mutant growth inhibition, active compounds read high
In short: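 Read-out: yeast growth inhibition vs vehicle control. Strain mgt1, drawn from a panel altered in DNA damage repair or cell cycle control.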

[4] = NCI Yeast Anticancer Drug Screen. Data for the rad50 strain (AID 155);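 note: 0% = growth of vehicle-only cultures of the same strain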; settings: S. cerevisiae rad50 strain growth inhibition, active compounds read high
In short: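 Genetically altered yeast (DNA repair pathway); compound treatment; growth inhibition vs vehicle ctrl.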

[5] = NCI Yeast Anticancer Drug Screen. Data for the mec2-1 strain (AID 157); settings: S. cerevisiae mec2-1 strain, active compounds read high
In short: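 Cells of the genetically defined mec2-1 yeast strain are incubated with test compound. Inhibition of growth is calculated against vehicle-treated controls.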

[6] = NCI Yeast Anticancer Drug Screen. Data for the rad14 strain (AID 159);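 note: 0% = growth of vehicle-treated control cultures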; settings: S. cerevisiae rad14 strain growth inhibition, active compounds read high
In short: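 Test compounds were applied to a repair-deficient yeast strain. Its growth was then compared with that of cultures given vehicle alone, and inhibition was expressed relative to those controls.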

[7] = NCI Yeast Anticancer Drug Screen. Data for the sgs1 mgt1 strain (AID 161);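 note: 0% = growth of cultures given vehicle only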; settings: S. cerevisiae sgs1 mgt1 strain, active compounds read high
In short: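 Read-out: growth inhibition vs vehicle controls. Cells: mutant yeast strain deficient in DNA damage repair.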

[8] = NCI Yeast Anticancer Drug Screen. Data for the CLN2oe strain (AID 163);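 note: 0% = growth of vehicle-only control cultures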; settings: S. cerevisiae CLN2oe strain, active compounds read high
In short: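 Strain altered in cell-cycle control, incubated with compound; growth compared to solvent-treated controls.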

[9] = NCI Yeast Anticancer Drug Screen. Data for the cln2 rad14 strain (AID 165);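 note: 0% = growth equal to vehicle treated cultures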; settings: S. cerevisiae cln2 rad14 strain, active compounds read high
In short: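 The screen exposed genetically defined yeast (cln2 rad14) to test compounds and scored growth inhibition relative to vehicle-treated controls.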

[10] = NCI Yeast Anticancer Drug Screen. Data for the bub3 strain (AID 167); settings: S. cerevisiae bub3 mutant strain, active compounds read high
In short: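 Yeast carrying a defined mutation is treated with each compound, and growth is compared with that of vehicle-exposed cells to give inhibition.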

[11] = NCI Yeast Anticancer Drug Screen. Data for the wt2 strain (AID 169);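 note: 0% = growth of vehicle-treated yeast cultures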; settings: S. cerevisiae wt2 strain growth inhibition, active compounds read high
In short: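 Steps: yeast strain treated with compound; growth recorded; inhibition calculated relative to cultures given vehicle alone.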

[12] = NCI Yeast Anticancer Drug Screen. Data for the mlh1 strain (AID 171);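 note: 0% = growth of vehicle-treated control cultures of the same strain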; settings: S. cerevisiae mlh1 strain growth inhibition, active compounds read high
In short: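 Yeast screen: mutant strain plus compound, growth scored against vehicle control wells.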

[13] = NCI Yeast Anticancer Drug Screen. Data for the sgs1 strain (AID 173);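 note: 0% = growth of vehicle-only control cultures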; settings: S. cerevisiae sgs1 mutant, active compounds read high
In short: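 Inhibition of yeast growth served as the measure. The mutant strain was treated with each compound, and growth was normalised to cultures receiving vehicle alone.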

[14] = NCI Yeast Anticancer Drug Screen. Data for the mlh1 rad18 strain (AID 175); settings: S. cerevisiae mlh1 rad18 strain growth inhibition, active compounds read high
In short: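 Compound-treated yeast growth, normalised to vehicle controls. Strain bears defined DNA repair mutations.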

[15] = NCI Yeast Anticancer Drug Screen. Data for the rad18 strain (AID 177); settings: S. cerevisiae rad18 mutant growth inhibition, active compounds read high
In short: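 Inhibition values reflect reduced yeast growth compared with vehicle-treated controls, using a strain engineered with a DNA damage repair defect.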

[16] = at 5.0 µM (retest, dose inferred, filed as 0.5)
[17] = at 50.0 µM (retest, dose inferred, filed as 5.0)

Measured: growth inhibition

CC(C)OC(=O)Oc1ccccc1OC(=O)OC(C)C
inactive: [1]; at 1.2 µM -2% | [1]; at 3.7 µM -3% | [1]; at 11.0 µM -1% | [1]; at 33.0 µM -3% | [1]; at 100.0 µM -2% | [2]; at 1.2 µM -1% | [2]; at 3.7 µM 2% | [2]; at 11.0 µM 2% | [2]; at 33.0 µM -1% | [2]; at 100.0 µM 2% | [3]; at 1.2 µM 2% | [3]; at 3.7 µM 3% | [3]; at 11.0 µM 3% | [3]; at 33.0 µM 2% | [3]; at 100.0 µM 4% | [4]; at 1.2 µM -5% | [4]; at 3.7 µM -3% | [4]; [16] 1% | [4]; at 11.0 µM -2% | [4]; at 33.0 µM -1% | [4]; [17] 3% | [4]; at 50.0 µM 39.3% | [4]; at 100.0 µM -1% | [5]; at 1.2 µM 0% | [5]; at 3.7 µM -1% | [5]; [16] -15% | [5]; at 11.0 µM 0% | [5]; at 33.0 µM 0% | [5]; [17] -5% | [5]; at 50.0 µM 20.9% | [5]; at 100.0 µM -1% | [6]; at 1.2 µM -6% | [6]; at 3.7 µM -4% | [6]; at 11.0 µM -3% | [6]; at 33.0 µM 0% | [6]; at 100.0 µM 0% | [7]; [16] -2% | [7]; [17] -6% | [7]; at 50.0 µM 1.8% | [8]; at 1.2 µM 2% | [8]; at 3.7 µM 4% | [8]; at 11.0 µM 3% | [8]; at 33.0 µM 1% | [8]; at 100.0 µM 4% | [9]; [16] 26% | [9]; [17] 55% | [9]; at 50.0 µM 23.2% | [10]; at 1.2 µM 0% | [10]; at 3.7 µM 0% | [10]; [16] 15% | [10]; at 11.0 µM 4% | [10]; at 33.0 µM 7% | [10]; [17] 8% | [10]; at 50.0 µM 15.7% | [10]; at 100.0 µM 9% | [11]; at 1.2 µM -3% | [11]; at 3.7 µM -2% | [11]; at 11.0 µM -2% | [11]; at 33.0 µM -3% | [11]; at 100.0 µM -2% | [12]; at 1.2 µM 0% | [12]; at 3.7 µM 1% | [12]; at 11.0 µM 2% | [12]; at 33.0 µM 3% | [12]; at 100.0 µM 3% | [13]; at 1.2 µM -1% | [13]; at 3.7 µM 0% | [13]; at 11.0 µM 1% | [13]; at 33.0 µM 1% | [13]; at 100.0 µM 2% | [14]; [16] -20% | [14]; [17] -7% | [14]; at 50.0 µM -9.1% | [15]; at 1.2 µM -3% | [15]; at 3.7 µM 1% | [15]; at 11.0 µM 0% | [15]; at 33.0 µM -3% | [15]; at 100.0 µM 0%

CCCCCCCC1(N=[N+]=[N-])C(=O)c2ccccc2N(C)C1=O (stereo unspecified)
active: [1]; at 100.0 µM 73% | [4]; at 50.0 µM 79.3% | [4]; at 100.0 µM 74% | [5]; at 33.0 µM 72% | [5]; [17] 80% | [5]; at 50.0 µM 81.2% | [5]; at 100.0 µM 80% | [7]; [17] 71% | [7]; at 50.0 µM 79.5% | [8]; at 100.0 µM 79% | [9]; [17] 75% | [10]; [17] 83% | [12]; at 100.0 µM 78% | [13]; at 33.0 µM 71% | [13]; at 100.0 µM 85% | [14]; [17] 87% | [14]; at 50.0 µM 76.3% | [15]; at 100.0 µM 83%
inactive: [1]; at 1.2 µM 7% | [1]; at 3.7 µM 7% | [1]; at 11.0 µM 7% | [1]; at 33.0 µM 59% | [2]; at 1.2 µM 5% | [2]; at 3.7 µM 15% | [2]; at 11.0 µM 24% | [2]; at 33.0 µM 54% | [2]; at 100.0 µM 65% | [3]; at 1.2 µM -11% | [3]; at 3.7 µM -18% | [3]; at 11.0 µM -2% | [3]; at 33.0 µM 51% | [3]; at 100.0 µM 69% | [4]; at 1.2 µM -1% | [4]; at 3.7 µM 1% | [4]; [16] -4% | [4]; at 11.0 µM 13% | [4]; at 33.0 µM 67% | [4]; [17] 60% | [5]; at 1.2 µM -3% | [5]; at 3.7 µM -27% | [5]; [16] -1% | [5]; at 11.0 µM -2% | [6]; at 1.2 µM -23% | [6]; at 3.7 µM -20% | [6]; at 11.0 µM -20% | [6]; at 33.0 µM 39% | [6]; at 100.0 µM 63% | [7]; [16] -7% | [8]; at 1.2 µM 21% | [8]; at 3.7 µM 8% | [8]; at 11.0 µM 23% | [8]; at 33.0 µM 61% | [9]; [16] 30% | [9]; at 50.0 µM 68.7% | [10]; at 1.2 µM -9% | [10]; at 3.7 µM -17% | [10]; [16] 3% | [10]; at 11.0 µM -15% | [10]; at 33.0 µM 52% | [10]; at 50.0 µM 64.5% | [10]; at 100.0 µM 69% | [11]; at 1.2 µM 13% | [11]; at 3.7 µM 16% | [11]; at 11.0 µM 20% | [11]; at 33.0 µM 57% | [11]; at 100.0 µM 67% | [12]; at 1.2 µM 20% | [12]; at 3.7 µM 10% | [12]; at 11.0 µM 18% | [12]; at 33.0 µM 61% | [13]; at 1.2 µM 9% | [13]; at 3.7 µM 14% | [13]; at 11.0 µM 20% | [14]; [16] 0% | [15]; at 1.2 µM 18% | [15]; at 3.7 µM 12% | [15]; at 11.0 µM 20% | [15]; at 33.0 µM 67%

O=C(NC(Nc1ccc(F)c(Cl)c1)(C(F)(F)F)C(F)(F)F)C(C(F)(F)F)C(F)(F)F
inactive: [1]; at 1.2 µM 8% | [1]; at 3.7 µM 7% | [1]; at 11.0 µM 48% | [2]; at 1.2 µM -7% | [2]; at 3.7 µM -13% | [2]; at 11.0 µM -25% | [2]; at 33.0 µM -16% | [2]; at 100.0 µM 2% | [3]; at 1.2 µM 26% | [3]; at 3.7 µM 25% | [3]; at 11.0 µM 54% | [4]; at 1.2 µM 8% | [4]; at 3.7 µM 17% | [4]; [16] 28% | [4]; at 11.0 µM 44% | [4]; at 50.0 µM 24.6% | [5]; at 1.2 µM 8% | [5]; at 3.7 µM 23% | [5]; [16] 3% | [5]; at 50.0 µM 27.6% | [6]; at 1.2 µM 9% | [6]; at 3.7 µM 19% | [6]; at 11.0 µM 26% | [7]; [16] 17% | [7]; at 50.0 µM 36% | [8]; at 1.2 µM 9% | [8]; at 3.7 µM 32% | [9]; [16] 43% | [10]; at 1.2 µM 5% | [10]; at 3.7 µM 15% | [10]; [16] 20% | [11]; at 1.2 µM 1% | [11]; at 3.7 µM 34%
active: [1]; at 33.0 µM 96% | [1]; at 100.0 µM 98% | [3]; at 33.0 µM 94% | [3]; at 100.0 µM 98% | [4]; at 33.0 µM 91% | [4]; [17] 96% | [4]; at 100.0 µM 96% | [5]; at 11.0 µM 74% | [5]; at 33.0 µM 97% | [5]; [17] 92% | [5]; at 100.0 µM 98% | [6]; at 33.0 µM 85% | [6]; at 100.0 µM 94% | [7]; [17] 72% | [8]; at 11.0 µM 92% | [8]; at 33.0 µM 97% | [8]; at 100.0 µM 97% | [9]; [17] 98% | [9]; at 50.0 µM 88% | [10]; at 11.0 µM 80% | [10]; at 33.0 µM 95% | [10]; [17] 95% | [10]; at 50.0 µM 75% | [10]; at 100.0 µM 97% | [11]; at 11.0 µM 86% | [11]; at 33.0 µM 99% | [11]; at 100.0 µM 99%
